# Several values for one entry are separate records, joined by “and”; a condition that tells them apart may be missing. Equal entries are not always repeated. Records with an inconclusive call do not appear. For some of these results: Potency and affinity values are given separately. Activity calls are given as the source filed them.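 How the source made its calls, unless noted: active means normalized viability below 100% at a tested concentration; inactive means the rest.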
# Assays:
# [1] = viability loss in pontine glioma line – cell-based, SU-DIPG-IV, MIPE4.0, CellTiter-Glo, qHTS, dose response (AID 1347063; cut-off not given, nearly all actives have AC50 up to about 30 µM;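 further: compound exposure lasted 48 hours before the viability readout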); conditions: CellTiter-Glo ATP luminescence
# [2] = growth inhibition of DIPG cells – cell-based, MIPE4.0 library, CellTiter-Glo luminescence, qHTS (AID 1347066; cut-off not given, nearly all actives have AC50 up to about 30 µM;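 further: cells exposed to compound for 48 hours before readout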); conditions: SU-DIPG-VI viability, CellTiter-Glo ATP luminescence
# [3] = growth inhibition of DIPG cells – cell-based, MIPE5.0 library, qHTS (AID 1347068; cut-off not given, nearly all actives have IC50 up to about 30 µM;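 on IC50: cells exposed to compound for 48 hours before viability readout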); conditions: SU-DIPG-XXV viability
# [4] = viability loss in pontine glioma line – cell-based, SU-DIPG-XIII, MIPE5.0, CellTiter-Glo, qHTS, dose response (AID 1347064; cut-off not given, nearly all actives have AC50 up to about 23 µM;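 on AC50: cells exposed to compound for 48 hours before the viability read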); conditions: CellTiter-Glo ATP luminescence
# [5] = viability loss in pontine glioma line – cell-based, SU-DIPG-XXV, MIPE5.0, CellTiter-Glo, qHTS, dose response (AID 1347065; cut-off not given, nearly all actives have AC50 up to about 26 µM;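 further: cells exposed to compound for 48 hours before ATP readout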); conditions: CellTiter-Glo ATP luminescence
# [6] = JHH-DIPG-1 glioma cell viability, MIPE5.0 library, CellTiter-Glo luminescence, qHTS (AID 1347067; cut-off not given, nearly all actives have AC50 up to about 26 µM;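 further: cells exposed to compound for 48 hours before readout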); conditions: JHH-DIPG-1 glioma viability, CellTiter-Glo ATP luminescence
# [7] = viability loss with induced miR-34 in A549 – imaging, A549 dox-inducible miR-34, nuclei and caspase counts, primary screen (AID 1347080;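 active means compounds whose cell count with miR-34 switched on is under 0.7 times the count with it off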); conditions: A549 miR-34 inducible, Hoechst nuclei count, 48 h
# [8] = blockers of cellular phospholipid synthesis – cell-based, LOPAC library, screen 4, primary screen (AID 1347384; call rule not given here); conditions: animal cells, phospholipid biosynthesis inhibition screen; at 10 µM
# [9] = galactose survival enhancers in mitochondrial complex I cybrids – cell-based, galactose medium, ATP luminescence, primary screen (AID 1645843;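 active means z-score of at least 1.8 in each of two replicates, scored against plate mean and spread of sample wells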;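 further: positive z means more ATP and so rescue of galactose-driven cybrid death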); conditions: complex I mutant cybrid cells, 72 h, stronger effect = higher value
# [10] = viability loss in pontine glioma line – cell-based, JHH-DIPG-1, MIPE4.0, CellTiter-Glo, qHTS, dose response (AID 1347062; cut-off not given, nearly all actives have AC50 up to about 27 µM;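 on AC50: cells exposed to compound for two days before readout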); conditions: JHH-DIPG-1 viability, CellTiter-Glo ATP luminescence
# [11] = blockers of polyQ-driven CASP3 activation – cell-based (AID 1583); conditions: polyglutamine-induced caspase-3 activation, cell assay; stronger effect = higher value;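 tested at 10 µM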
# [12] = yeast 75Q aggregation reduction – 75Q-TubU reporter (AID 1593); conditions: Yeast 75Q polyglutamine aggregation reporter
# [13] = restoration of touch response, mutant HTT neurons – whole organism, C. elegans mechanosensory neurons, N-terminal huntingtin (AID 1599); conditions: C. elegans polyQ-huntingtin mechanosensory neurons, stronger effect = higher value
# [14] = blockers of cytochrome c efflux from mitochondria – biochemical, purified mitochondria (AID 1603); conditions: stronger effect = lower value;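 further: mouse liver mitochondria challenged with calcium chloride; signal normalized to the plate average as 100%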
# [15] = polyglutamine aggregate formation blockers (AID 1604); conditions: polyglutamine-induced protein aggregation inhibition assay; stronger effect = higher value; tested at 2.5 µM
# [16] = glutamate transport activators, MN-1 cells, MN-1 cell line (AID 1612); conditions: MN-1 motor neuron cells, stronger effect = higher value;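 further: tested at 1 µM final; 0% = mean of DMSO vehicle wells on each plate; positive means more glutamate uptake than control and negative means less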
# [17] = GFP-Q80 aggregate reduction, neuronal-like cells, cell-based, NGF-treated PC12, GFPQ80 (AID 1614); conditions: PC12 NGF-treated GFP-polyQ80 inclusion reduction;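 further: lower means fewer inclusions and 0 means no inclusions at all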
# [18] = 75Q-TubH aggregate inhibition, S. cerevisiae, yeast (AID 1616); conditions: S. cerevisiae 75Q-TubH polyglutamine aggregation suppression; stronger effect = higher value
# [19] = MELAS cybrid and Rieske KO viability enhancers – cell-based, MELAS cybrids, Rieske KO mouse fibroblasts, CellTiter-Glo, primary screen (AID 1508586;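 active means mean z-score across replicates of 1.96 or higher in either the MELAS or the Rieske mutant cell line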;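 further: z relative to plate mean and SD of compound and empty wells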); conditions: low glucose
# [20] = compounds altering circadian rhythm period length – cell-based, LOPAC library, luminescence reporter (AID 2774; call rule not given here;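 further: values are relative to mean of DMSO wells on each plate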); conditions: circadian reporter cells, at 7 µM, actives lie on both sides
# [21] = system: Hepatitis C virus NS3 helicase; experiment: blockers of NS3h binding to ssDNA – biochemical, fluorescence polarization, LOPAC1280 library, primary screen (AID 687035; in the data active means inhibition above about 37%); conditions: Purified HCV NS3 helicase, Cy5-dT15 ssDNA binding fluorescence polarization; stronger effect = higher value; concentration not given here
# [22] = compounds altering Cy5-DNA-NS3h complex signal – biochemical, LOPAC1280, artefact control for HCV NS3 helicase inhibitor project (AID 687037; call rule not given here); conditions: Cy5-DNA-NS3h complex fluorescence interference counterscreen
# [23] = chitosan synthesis blockers in C. neoformans – flow cytometry, Cibacron Brilliant Red staining (AID 1347148; call rule not given here;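 further: compound exposure lasted three days at 37 degrees C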); conditions: Cryptococcus neoformans chitosan, stronger effect = lower value; at 10 µM unless noted
# [24] = compounds altering HSF1 focus formation in cells – imaging, Selleck Cancer Library (AID 1347162; in the data active means plate-normalised HSF1 focus index below about 0.46); conditions: human cells, HSF1 nuclear foci imaging, at 10 µM; SSMD: measured here: HSF1 foci SSMD mean; cell count: measured here: cell number; plate-normalised HSF1 focus index: stronger effect = lower value
# [25] = drug combination growth inhibition, ovarian cancer – cell-based, oncology-focused library, rucaparib conditional, profiling panel (AID 1508598); conditions: patient-derived ovarian cancer cells, CellTiter-Glo viability, 144 h, stronger effect = lower value
# [26] = stronger effect = lower value, cell number ratio, induced over uninduced
# [27] = measured here: relative caspase fold change +Dox/-Dox
# [28] = measured here: total cells with miR-34 induction, stronger effect = lower value
# [29] = measured here: total cells without miR-34 induction
# [30] = MELAS cybrid survival, CellTiter-Glo 48 h, stronger effect = higher value
# [31] = Rieske KO mouse fibroblast survival, CellTiter-Glo 72 h
structure (smiles),measurement,setting,value
CON(C)C(=O)N1N=C(c2cc(F)ccc2F)S[C@]1(CCCN)c1ccccc1,outcome,[1],inactive
same,outcome,[2],inactive
CC(C)N(CCCNC(=O)Nc1ccc(C(C)(C)C)cc1)C[C@H]1O[C@@H](n2cc(Br)c3c(N)ncnc32)[C@H](O)[C@@H]1O,AC50,[1],14.8 µM (active)
same,IC50,[3],23.5 µM (active)
CN(C)C(=O)[C@H](O)[C@H](Cc1ccccc1)NC(=O)c1cc2cc(Cl)ccc2[nH]1,AC50,[1],4.18 µM (active)
same,outcome,[4],inactive
same,outcome,[5],inactive
same,outcome,[6],inactive
same,outcome,[3],inactive
same,fold change,[7]; [26],0.925 (inactive)
same,fold change,[7]; [27],1.42
same,cell count,[7]; [28],8280
same,cell count,[7]; [29],8950
same,outcome,[8],inactive
same,z-score,[9],3.02 (active)
NS(=O)(=O)c1ccc(Nc2nc(OCC3CCCCC3)c3[nH]cnc3n2)cc1,outcome,[10],inactive
same,outcome,[3],inactive
COc1ccc2c(c1OC)C(=O)OC2[C@H]1c2c(cc3c(c2OC)OCO3)CCN1C (some centres undefined),inhibition,[11],-3.24%
same,score,[12],1.28
same,rescue above control,[13],-2.5
same,cytochrome c release ratio,[14],0.93
same,inhibition of aggregation,[15],66.2%
same,glutamate uptake change,[16],-10.2%
same,inclusion score,[17],2
same,aggregation suppression score,[18],1.38
same,AC50,[10],1.87 µM (active)
Cc1cc(Cl)ccc1OCCCC(=O)NO,outcome,[10],inactive
same,outcome,[3],inactive
same,fold change,[7]; [26],0.893 (inactive) and 0.9 (inactive)
same,fold change,[7]; [27],2.21 and 0.917
same,cell count,[7]; [28],6940 and 6970
same,cell count,[7]; [29],7770 and 7740
same,outcome,[8],inactive
same,z-score,[19]; [30],-0.389 (inactive)
same,z-score,[19]; [31],0.796
same,z-score,[9],0.555 (inactive)
C[C@H](Cc1ccc(O)c(O)c1)[C@@H](C)Cc1ccc(O)c(O)c1,period change,[20],0.005 h (inactive)
same,inhibition,[21],-2% (inactive)
same,fluorescence ratio (interference),[22],1 (inactive)
same,AC50,[1],16.6 µM (active)
same,AC50,[4],18.6 µM (active)
same,AC50,[2],23.5 µM (active)
same,outcome,[3],inactive
same,fold change,[7]; [26],1.02 (inactive)
same,fold change,[7]; [27],0.821
same,cell count,[7]; [28],8920
same,cell count,[7]; [29],8770
same,outcome,[8],inactive
same,z-score,[9],-1.22 (inactive)
CNC(=O)c1c(C)oc2cc(Oc3ncnc4cc(OC)c(OC)cc34)ccc12,AC50,[4],9.34 µM (active)
same,AC50,[5],6.61 µM (active)
COc1cc(N2CCC(C(N)=O)CC2)ccc1Nc1nc(N)c(Cl)c(Nc2ccccc2S(=O)(=O)C(C)C)n1,AC50,[1],5.9 µM (active)
O=C(O)c1ccc(CCCc2ccc(OCCc3ccc(F)cc3)cc2)o1,outcome,[4],inactive
Cc1ccc(S(=O)(=O)N[C@@H](Cc2ccccc2)C(=O)CCl)cc1,period change,[20],-0.14 h (inactive)
same,inhibition,[21],-4% (inactive)
same,fluorescence ratio (interference),[22],1 (inactive)
same,AC50,[1],18.7 µM (active)
same,AC50,[5],18.6 µM (active)
same,AC50,[2],20.9 µM (active)
same,AC50,[6],23.5 µM (active)
same,fold change,[7]; [26],1.17 (inactive) and 1.22 (inactive)
same,fold change,[7]; [27],0.738 and 0.849
same,cell count,[7]; [28],1870 and 962
same,cell count,[7]; [29],1600 and 786
same,fold fluorescence,[23],6.27 [at 142.1 µM] (inactive)
same,outcome,[8],inactive
same,z-score,[9],-1.34 (inactive)
O=C(Nc1cccnc1)N1CCC(Cc2cccc(Oc3ccc(C(F)(F)F)cn3)c2)CC1,outcome,[10],inactive
same,outcome,[3],inactive
same,fold change,[7]; [26],1.36 (inactive)
same,fold change,[7]; [27],0.837
same,cell count,[7]; [28],4250
same,cell count,[7]; [29],3120
same,SSMD,[24],3.05
same,cell count,[24],7690
same,plate-normalised HSF1 focus index,[24],1.19 (inactive)
same,z-score,[19]; [30],-0.261 (inactive)
same,z-score,[19]; [31],-0.332
same,viability,"[25]; at 0.000305 µM, OCI-C5x cells, with rucaparib 10 µM, 100% = cells with rucaparib alone",111% (inactive)
same,viability,"[25]; at 0.000305 µM, OCI-C5x cells, without rucaparib",123% (inactive)
same,viability,"[25]; at 0.000305 µM, OCI-P5x cells, with rucaparib 20 µM, 100% = cells with rucaparib alone",110% (inactive)
same,viability,"[25]; at 0.000305 µM, OCI-P5x cells, without rucaparib",110% (inactive)
same,viability,"[25]; at 0.00122 µM, OCI-C5x cells, with rucaparib 10 µM, 100% = cells with rucaparib alone",108% (inactive)
same,viability,"[25]; at 0.00122 µM, OCI-C5x cells, without rucaparib",129% (inactive)
same,viability,"[25]; at 0.00122 µM, OCI-P5x cells, with rucaparib 20 µM, 100% = cells with rucaparib alone",111% (inactive)
same,viability,"[25]; at 0.00122 µM, OCI-P5x cells, without rucaparib",99.8% (active)
same,viability,"[25]; at 0.00488 µM, OCI-C5x cells, with rucaparib 10 µM, 100% = cells with rucaparib alone",128% (inactive)
same,viability,"[25]; at 0.00488 µM, OCI-C5x cells, without rucaparib",120% (inactive)
same,viability,"[25]; at 0.00488 µM, OCI-P5x cells, with rucaparib 20 µM, 100% = cells with rucaparib alone",112% (inactive)
same,viability,"[25]; at 0.00488 µM, OCI-P5x cells, without rucaparib",102% (inactive)
same,viability,"[25]; at 0.0195 µM, OCI-C5x cells, with rucaparib 10 µM, 100% = cells with rucaparib alone",116% (inactive)
same,viability,"[25]; at 0.0195 µM, OCI-C5x cells, without rucaparib",118% (inactive)
same,viability,"[25]; at 0.0195 µM, OCI-P5x cells, with rucaparib 20 µM, 100% = cells with rucaparib alone",105% (inactive)
same,viability,"[25]; at 0.0195 µM, OCI-P5x cells, without rucaparib",102% (inactive)
same,viability,"[25]; at 0.0781 µM, OCI-C5x cells, with rucaparib 10 µM, 100% = cells with rucaparib alone",114% (inactive)
same,viability,"[25]; at 0.0781 µM, OCI-C5x cells, without rucaparib",117% (inactive)
same,viability,"[25]; at 0.0781 µM, OCI-P5x cells, with rucaparib 20 µM, 100% = cells with rucaparib alone",103% (inactive)
same,viability,"[25]; at 0.0781 µM, OCI-P5x cells, without rucaparib",102% (inactive)
same,viability,"[25]; at 0.313 µM, OCI-C5x cells, with rucaparib 10 µM, 100% = cells with rucaparib alone",117% (inactive)
same,viability,"[25]; at 0.313 µM, OCI-C5x cells, without rucaparib",117% (inactive)
same,viability,"[25]; at 0.313 µM, OCI-P5x cells, with rucaparib 20 µM, 100% = cells with rucaparib alone",106% (inactive)
same,viability,"[25]; at 0.313 µM, OCI-P5x cells, without rucaparib",98.4% (active)
same,viability,"[25]; at 1.25 µM, OCI-C5x cells, with rucaparib 10 µM, 100% = cells with rucaparib alone",134% (inactive)
same,viability,"[25]; at 1.25 µM, OCI-C5x cells, without rucaparib",129% (inactive)
same,viability,"[25]; at 1.25 µM, OCI-P5x cells, with rucaparib 20 µM, 100% = cells with rucaparib alone",100% (inactive)
same,viability,"[25]; at 1.25 µM, OCI-P5x cells, without rucaparib",96.3% (active)
same,viability,"[25]; at 5 µM, OCI-C5x cells, with rucaparib 10 µM, 100% = cells with rucaparib alone",126% (inactive)
same,viability,"[25]; at 5 µM, OCI-C5x cells, without rucaparib",124% (inactive)
same,viability,"[25]; at 5 µM, OCI-P5x cells, with rucaparib 20 µM, 100% = cells with rucaparib alone",87.1% (active)
same,viability,"[25]; at 5 µM, OCI-P5x cells, without rucaparib",85.5% (active)
CCc1ccc(N(CC(C)C)S(=O)(=O)c2ccc(OCC3CCOCC3)c(CO)c2)cc1,outcome,[4],inactive
same,AC50,[5],20.9 µM (active)
Cc1cc(C(=O)Nc2cc(Oc3ccc4nc(NC(=O)C5CC5)cn4n3)ccc2C)n(C)n1,AC50,[4],10.5 µM (active)
same,AC50,[5],5.9 µM (active)
COc1cc(OCc2cccc(-c3ccccc3)c2C)cc(OC)c1CN1CCCC[C@H]1C(=O)O,outcome,[4],inactive
same,AC50,[5],20.9 µM (active)
NC(=O)c1cccc2[nH]c(-c3ccc([C@H]4CCCN4)cc3F)nc12,outcome,[1],inactive
same,outcome,[2],inactive
same,outcome,[3],inactive
N#Cc1ccc(Oc2ccc3c(c2)COB3O)cc1,outcome,[1],inactive
same,outcome,[4],inactive
same,outcome,[5],inactive
same,outcome,[2],inactive
same,outcome,[3],inactive
